# Hits are enriched below; roughly 21% of the tested compounds scored in any of these assays.
# HCMV antiviral: blocks human cytomegalovirus replication | HFF cells, HCMV-luciferase reporter, 72 h; active compounds read low | activity change, negative = inhibition, % at 57.5 µM | 4.5% of 410,000 active | AID 1259415; in the data active = activity change below about -60%; inconclusive = no clear call, values can overlap the other calls; inactive = above about -39%; also: % is scaled to controls: 0 for no effect and ±100 for the full control effect
#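 Steps: HFFs plated, 16 h 37C; compounds added; HCMV-luciferase added to MOI 1 PFU/cell; 72 h 37C; OneGlo reagent, 5 min room temperature; luminescence read, normalized to controls.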
# Cycloheximide cs: counter-screen for Shiga toxin inhibitors: cycloheximide protein synthesis inhibition | cell reporter, cycloheximide protein synthesis inhibition counterscreen | max response, % | 12% of 300,000 active; in the data active = max response mostly above about 13%, no sharp cut-off; inactive = mostly below about 14%; also: read at 38.3 µM for the half of the compounds with a filed dose; 0% is about no effect
# Pf growth 96h: inhibits malaria parasite growth, 96 h; P. falciparum luciferase reporter growth, 96 h; Potency, µM (titrated, usually from 28.7 µM), inactives show at the highest dose activity change, negative = inhibition, most hits filed as inhibitors; 6.9% of 320,000 active; also: potency is read from the fitted curve at half-maximal effect; % is scaled to controls: 0 for no effect and ±100 for the full control effect
#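 Luminescence readout: decreased luciferase signal marks inhibited growth of reporter-expressing P. falciparum in infected red cells (2% hematocrit, 0.05% parasitemia final), exposed to compound two generations (96 h, 37 C, 5% CO2).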
# HCV inhibitor: blocks hepatitis C virus. Huh7.5.1 HCVcc-Cre infection, luciferase reporter, 44 h. Potency, µM (highest dose often 41.8 µM), for inactives: at the top dose activity change, negative = inhibition, most hits filed as inhibitors. 3.4% of 340,000 active; also: potency is read from the fitted curve at half-maximal effect; % is scaled to controls: 0 for no effect and ±100 for the full control effect
#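 Infectious HCVcc-Cre (~0.5 moi) was added to cells just after compound, with cells seeded 4 h earlier at 1,000 per well. Luciferase activity after 44 h culture reported infection; substrate was incubated 15 min at room temperature before reading.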
# Shiga toxin inh: Shiga toxin inhibition | Vero cells, Shiga toxin protein synthesis inhibition reporter | inhibition, % at 38.7 µM | 9.2% of 290,000 active | AID 2315; in the data active = inhibition mostly above about 28%, no sharp cut-off; inactive = mostly below about 43%; also: 0% is about no effect
# Pf growth 48h: inhibits P. falciparum growth in the first generation, 48 h | P. falciparum luciferase growth in erythrocytes, 48 h | Potency, µM (doses to about 28.7 µM), for the others: at the top dose activity change, negative = inhibition, usual class: inhibitors | 5.9% of 310,000 active | AID 504832; also: potency is read from the fitted curve at half-maximal effect; % is scaled to controls: 0 for no effect and ±100 for the full control effect
#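 Parasite viability was followed by luminescence of a genomically integrated firefly luciferase. Cultures held 0.1% parasitemia at 2% hematocrit (final), incubated under 5% CO2 at 37 C.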
# Active calls of the source: *; ? = inconclusive; · = no result given; + = active, no number; [ ] = remark or other dose. Unless noted, calls follow the shape of the dose curve; as a rule, active = well fitted inhibition curve with a large enough effect; inconclusive = small, poorly fitted or top-dose-only effect, or another doubt; inactive = no such curve, though single readings can be large or run the other way.
SMILES,HCMV antiviral,Cycloheximide cs,Pf growth 96h,HCV inhibitor,Shiga toxin inh,Pf growth 48h
O=C(NCCCn1ccnc1)c1cc2nc(-c3ccc(Br)cc3)cc(C(F)(F)F)n2n1,-11,-5,4.1µM*,7.1µM*,-15,?
Cc1ccc(Nc2nc(-c3sc(C)nc3C)cs2)cc1,?,25*,?,5.6µM*,58*,31%
CCOC(=O)C1CCCN(C(=O)c2c(C)nn(-c3ccc(F)cc3)c2-n2cccc2)C1 (centres undefined),10,·,·,·,·,·
O=C(O)c1ccc(Nc2cnc3ccccc3n2)cc1,69,38*,240%,-7%,63,171%
CC(C)C(=O)Nc1cccc(-c2cnc3ccccc3n2)c1,43,21*,51%,-28%,35,·
O=C(N/N=C/c1ccc[nH]1)c1cccc([N+](=O)[O-])c1,-5,8,-9%,3.5µM*,11,37%
COC(=O)CNC(=O)c1cc(OC)cc(OC)c1,-12,-1,0%,29%,-6,8%
COc1cc(Cl)ccc1OCc1cc(C(=O)NCc2cc(C(C)C)no2)no1,149,67*,-4%,-6%,53*,7%
Cc1ccc(OCCC(=O)OCC(=O)NCCc2ccc(Cl)cc2)cc1,-26,·,-1%,4%,·,?
COc1ccc(Nc2cc(C(=O)N3CCc4ccccc4C3)c3ccccc3n2)c(OC)c1,-23,9,20%,10µM*,17,13µM*
O=C(CN1CCN(S(=O)(=O)c2ccccc2)CC1)N1CCc2ccccc21,-37,·,12µM*,-18%,·,?
CN1CCCN(C(=O)CNC(=O)c2ccccc2F)CC1,7,·,·,-3%,·,·
CC(=O)Cc1nsc(NC(=O)c2ccco2)n1,12,-1,·,12%,2,4%
Cc1ccc(CN(Cc2cccn2-c2nnc(N3CCCC3=O)s2)C(=O)Nc2ccc(F)cc2)cc1,-30,·,·,·,·,·
CC(=O)Nc1ccc(S(=O)(=O)Nc2nc3c(s2)CCCC3)cc1,-11,18*,5%,-10%,58*,22%
CCO[C@@H]1OC(C(=O)N2CCN(Cc3ccc4c(c3)OCO4)CC2)=C[C@H](c2cn(C(C)=O)c3ccccc23)[C@H]1CCCO,16,-2,4.1µM*,-27%,-10,1.3µM*
Cc1ccc(OCCCCNC(C)(C)C)c([N+](=O)[O-])c1,-13,1,3.7µM*,?,-15,?
O=C(NCCCn1ccnc1)c1ccc(-c2ccccc2)cc1,-9,4,-3%,-21%,7,1%
CN(C)C(=O)C(Sc1ccc(S(=O)(=O)N2CCCC2)cn1)c1ccccc1 (centres undefined),-33,·,?,?,·,15µM*
COCCn1c(C)cc(C(=O)CSc2nnnn2C2CCCC2)c1C,?,·,39%,-16%,·,10%
COc1ccc(NC(=O)COC(=O)c2ccc(O)cc2)c([N+](=O)[O-])c1,-19,-3,6%,5%,7,20%
CN(CCOC(=O)c1ccc2c(c1)OCCO2)Cc1ccccc1,6,41*,35%,-16%,19*,17%
CSc1c(CC(=O)Nc2ccccc2C(F)(F)F)n(Cc2ccccc2)c2ccccc12,-24,1,9.3µM*,6%,-5,?
CCn1c(C)c(/C=N/Nc2nc3ccccc3s2)c2ccccc21,32,61*,?,?,105*,?
CCOC(=O)CSc1ncc(-c2ccccc2)cn1,12,14,11%,1%,71,-9%
SMILES,HCMV antiviral,Cycloheximide cs,Pf growth 96h,HCV inhibitor,Shiga toxin inh,Pf growth 48h
COc1ccc(NC(=O)c2cn(-c3ccccc3)nc2-c2cc3ccccc3o2)cc1,?,-2,0%,-19%,19,?
COc1ccc(NC(=O)O/N=C/c2ccccc2)cc1,26,40*,?,10%,79*,6%
CCC1CCCCN1C(=O)Cn1c(=O)n(CC2CCC(C(=O)NC)CC2)c(=O)c2sccc21 (centres undefined),3,·,·,·,·,·
CCCCn1c(N)c(N(CC)C(=O)CSc2nnnn2-c2cc(C)ccc2C)c(=O)[nH]c1=O,5,7,?,-16%,-6,?
COc1ccc(-n2c(C)cc(C(=O)CN3C(=O)NC4(CCCc5sccc54)C3=O)c2C)cc1 (centres undefined),-39,3,4.7µM*,?,-7,?
CC(C)COc1ccc(-c2nn(-c3ccccc3)cc2CO)cc1,?,3,-8%,?,13,4%
O=C1c2ccccc2C(=O)N1Cc1nc(-c2ccccc2)no1,19,-1,-6%,12%,-3,20%
Cc1nn(-c2ccccc2Cl)c(Cl)c1/C=N/Nc1nc2ccccc2s1,-94*,104*,-72%,1%,170*,?
COc1cc(/C=N/NC(=O)c2cccc(N3CCCC3=O)c2)ccc1O,3,24*,?,1%,46,-2%
Fc1cnc(N2CCOCC2)nc1N1CCc2ccccc21,40,12,·,?,+,?
O=C(CS(=O)(=O)c1ccccc1)Nc1ncc([N+](=O)[O-])s1,-8,-4,1%,1%,-6,12%
Cc1c(NC(=O)CSc2nc3ccccc3c(=O)n2C(C)C)c(=O)n(-c2ccccc2)n1C,-65*,·,-19%,-13%,·,?
COc1ccccc1CNC(=O)c1ccc(-c2ccccc2Cl)o1,?,23,10µM*,?,33,-25%
OCC1OC(Oc2c[nH]c3ccccc23)C(O)C(O)C1O (centres undefined),-98*,·,15%,18%,·,?
Cc1ccccc1S(=O)(=O)Cc1ccc(C(=O)NCCCN2CCCC(C)C2)o1 (centres undefined),-17,-4,2.3µM*,6%,-12,-2%
O=C(N/N=C/c1c(O)ccc2ccccc12)c1cccnc1,-98*,7,-6%,5µM*,-9,?
CSc1c(CC(=O)Nc2ccccc2Cl)n(Cc2ccccc2)c2ccccc12,29,5,?,-14%,-5,?
O=C(/C=C/c1ccc(OC(F)F)cc1)Nc1cccc(S(=O)(=O)NC2=NCCCCC2)c1,-69*,29*,-3%,?,57*,-3%
COc1ccc(N2CCN(C(=O)C3CCN(S(=O)(=O)c4cccc5nonc45)CC3)CC2)cc1,-18,·,·,·,·,·
N=c1c(C(=O)NCc2ccccc2)cc2c(=O)n3ccccc3nc2n1Cc1ccco1,26,-8,0%,7.9µM*,-14,·
CSc1cccc(NC(=O)CSc2nc3ccccc3o2)c1,-19,40*,40%,-30%,63*,-5%
FC(F)(F)Oc1ccc2c(c1)NC(c1ccncc1)=NC(c1cccs1)=N2,17,·,·,·,·,·
COc1cccc(CNC(=O)c2oc3ccc4c(c3c2C)C(=O)CC(C)(C)O4)c1OC,-6,·,·,·,·,·
CCOc1ccc(NC(=O)CCNS(=O)(=O)c2ccc3c(c2)CCCC(=O)N3)cc1,1,·,·,·,·,·
Cc1c(C(=O)NCc2n[nH]c(=S)n2-c2ccc(F)cc2)cccc1[N+](=O)[O-],-33,-11,15%,1%,-17,6%
COc1c(O)cc2c(c1OC)-c1ccc(OC)c(=O)cc1C(NC(C)=O)CC2 (centres undefined),-80*,·,·,11%,·,·
Cc1ccc(S(=O)(=O)Nc2ccc3c(c2)nc(C)n3C)cc1,-7,-1,0%,-20%,22,13%
O=C1CCCC2=C1C(c1ccccc1)C1C(=O)c3ccccc3C1=N2 (centres undefined),20,2,-8%,?,-7,-24%

# Compound activity from PubChem.
